In PubChem BioAssay AID1159580 (chemical genetic matrix, 2015):
Hit rate of the full screen: of about 5,500 compounds, about 2,000 (36%) were called active. Inconclusive results (about 18%) are left out. No stated cut-off is given here; in the data, active means normalized growth mostly below about 0.91 (no sharp cut-off); inconclusive means no clear call, values can overlap the other calls; inactive means mostly above about 0.92. Some of the results follow.

Assay: chemical genetic growth profiling, strain panel (AID 1159580);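 further: tested at 20 µM; growth read once vehicle control cultures reached saturation at 30 °C; 1 = growth at the plate median or of vehicle wells; lower values mean less growth of the strain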
Conditions: growth OD

Measured: normalized growth

CCC(N)C(O)c1ccc(O)c(O)c1 (configuration not stated)
inactive: S. cerevisiae deletion strains, locus YJR075W, strain HOC1, active compounds read low 1.01 | S. cerevisiae deletion strains, locus YKL009W, strain mrt4, active compounds read low 0.996 | S. cerevisiae deletion strains, locus YKL068W, active compounds read low 0.993 | S. cerevisiae deletion strains, locus YKL085W, strain MDH1 (second series), active compounds read low 0.985 | S. cerevisiae deletion strains, locus YKL085W, strain MDH1, active compounds read low 0.985 | S. cerevisiae deletion strains, locus YKL160W, strain elf1, active compounds read low 0.999 | S. cerevisiae deletion strains, locus YKL190W, strain CNB1, active compounds read low 1.01 | S. cerevisiae deletion strains, locus YKR001C, strain vps1, active compounds read low 0.99 | S. cerevisiae deletion strains, locus YKR026C, strain gcn3, active compounds read low 0.973 | S. cerevisiae deletion strains, locus YKR091W, strain srl3, active compounds read low 0.993 | S. cerevisiae deletion strains, locus YLL001W, strain dnm1, active compounds read low 1 | S. cerevisiae deletion strains, locus YLL026W, active compounds read low 0.984 | S. cerevisiae deletion strains, locus YLL041C, strain sdh2, active compounds read low 1 | S. cerevisiae deletion strains, locus YLR027C, strain aat2, active compounds read low 0.988 | S. cerevisiae deletion strains, locus YLR039C, strain RIC1, active compounds read low 1.06 | S. cerevisiae deletion strains, locus YLR058C, strain SHM2, active compounds read low 1.02 | S. cerevisiae deletion strains, locus YLR102C, strain apc9, active compounds read low 0.983 | S. cerevisiae deletion strains, locus YLR113W, strain HOG1, active compounds read low 0.998 | S. cerevisiae deletion strains, locus YLR221C, strain rsa3, active compounds read low 1 | S. cerevisiae deletion strains, locus YLR258W, strain gsy2, active compounds read low 0.993 | S. cerevisiae deletion strains, locus YLR262C, strain YPT6 (second series), active compounds read low 0.996 | S. cerevisiae deletion strains, locus YLR262C, strain YPT6, active compounds read low 1.05 | S. cerevisiae deletion strains, locus YLR268W, strain sec22, active compounds read low 0.928 | S. cerevisiae deletion strains, locus YLR320W, strain mms22, active compounds read low 0.99 | S. cerevisiae deletion strains, locus YLR330W, strain CHS5, active compounds read low 1.01 | S. cerevisiae deletion strains, locus YLR342W, strain FKS1 (second series), active compounds read low 0.989 | S. cerevisiae deletion strains, locus YLR342W, strain FKS1, active compounds read low 0.995 | S. cerevisiae deletion strains, locus YLR357W, strain rsc2, active compounds read low 0.979 | S. cerevisiae deletion strains, locus YLR370C, strain arc18, active compounds read low 0.989 | S. cerevisiae deletion strains, locus YLR371W, strain rom2, active compounds read low 0.977 | S. cerevisiae deletion strains, locus YLR384C, strain iki3, active compounds read low 0.997 | S. cerevisiae deletion strains, locus YLR418C, strain cdc73, active compounds read low 1.01 | S. cerevisiae deletion strains, locus YML016C, strain PPZ1, active compounds read low 1.01 | S. cerevisiae deletion strains, locus YML032C, strain rad52, active compounds read low 0.972 | S. cerevisiae deletion strains, locus YML120C, strain ndi1, active compounds read low 1.01 | S. cerevisiae deletion strains, locus YML124C, strain tub3, active compounds read low 0.991 | S. cerevisiae deletion strains, locus YMR058W, strain fet3, active compounds read low 0.987 | S. cerevisiae deletion strains, locus YMR078C, strain ctf18, active compounds read low 0.977 | S. cerevisiae deletion strains, locus YMR125W, strain sto1, active compounds read low 0.964 | S. cerevisiae deletion strains, locus YMR129W, active compounds read low 1 | S. cerevisiae deletion strains, locus YMR205C, strain PFK2, active compounds read low 0.97 | S. cerevisiae deletion strains, locus YMR223W, strain ubp8, active compounds read low 1.02 | S. cerevisiae deletion strains, locus YMR231W, strain pep5, active compounds read low 0.996 | S. cerevisiae deletion strains, locus YMR263W, strain SAP30, active compounds read low 1.01 | S. cerevisiae deletion strains, locus YMR307W, strain GAS1, active compounds read low 1.01 | S. cerevisiae deletion strains, locus YNL067W, strain RPL9B, active compounds read low 0.993 | S. cerevisiae deletion strains, locus YNL071W, strain lat1, active compounds read low 0.991 | S. cerevisiae deletion strains, locus YNL128W, strain TEP1, active compounds read low 1.02 | S. cerevisiae deletion strains, locus YNL153C, strain GIM3, active compounds read low 0.985 | S. cerevisiae deletion strains, locus YNL183C, strain NPR1, active compounds read low 0.968 | S. cerevisiae deletion strains, locus YNL209W, strain ssb2, active compounds read low 1 | S. cerevisiae deletion strains, locus YNL233W, strain BNI4, active compounds read low 0.992 | S. cerevisiae deletion strains, locus YNL248C, strain rpa49, active compounds read low 1.01 | S. cerevisiae deletion strains, locus YNL250W, strain rad50, active compounds read low 0.988 | S. cerevisiae deletion strains, locus YNL271C, strain bni1, active compounds read low 0.99 | S. cerevisiae deletion strains, locus YNL298W, strain CLA4, active compounds read low 0.993 | S. cerevisiae deletion strains, locus YNL307C, strain MCK1, active compounds read low 1 | S. cerevisiae deletion strains, locus YNL322C, strain KRE1 (second series), active compounds read low 0.985 | S. cerevisiae deletion strains, locus YNL322C, strain KRE1, active compounds read low 1.01 | S. cerevisiae deletion strains, locus YNR049C, strain mso1, active compounds read low 0.995 | S. cerevisiae deletion strains, locus YNR052C, strain pop2, active compounds read low 0.997 | S. cerevisiae deletion strains, locus YOL006C, strain TOP1, active compounds read low 1.05 | S. cerevisiae deletion strains, locus YOL012C, strain htz1 0.91 | S. cerevisiae deletion strains, locus YOL147C, strain pex11, active compounds read low 0.991 | S. cerevisiae deletion strains, locus YOR001W, strain rrp6, active compounds read low 1 | S. cerevisiae deletion strains, locus YOR061W, strain CKA2, active compounds read low 1.02 | S. cerevisiae deletion strains, locus YOR069W, strain VPS5, active compounds read low 1.01 | S. cerevisiae deletion strains, locus YOR070C, strain gyp1, active compounds read low 0.991 | S. cerevisiae deletion strains, locus YOR080W, strain dia2, active compounds read low 0.986 | S. cerevisiae deletion strains, locus YOR083W, strain WHI5, active compounds read low 1.01 | S. cerevisiae deletion strains, locus YOR106W, strain vam3, active compounds read low 0.997 | S. cerevisiae deletion strains, locus YOR136W, strain idh2, active compounds read low 0.989 | S. cerevisiae deletion strains, locus YOR144C, strain elg1, active compounds read low 0.986 | S. cerevisiae deletion strains, locus YOR184W, strain ser1, active compounds read low 1 | S. cerevisiae deletion strains, locus YOR231W, strain MKK1, active compounds read low 1.02 | S. cerevisiae deletion strains, locus YOR265W, strain rbl2, active compounds read low 0.99 | S. cerevisiae deletion strains, locus YOR270C, strain vph1, active compounds read low 1.02 | S. cerevisiae deletion strains, locus YOR290C, strain snf2, active compounds read low 0.987 | S. cerevisiae deletion strains, locus YOR316C, strain cot1, active compounds read low 0.989 | S. cerevisiae deletion strains, locus YPL051W, strain arl3, active compounds read low 0.983 | S. cerevisiae deletion strains, locus YPL055C, strain LGE1, active compounds read low 1.03 | S. cerevisiae deletion strains, locus YPL078C, strain atp4, active compounds read low 0.996 | S. cerevisiae deletion strains, locus YPL106C, strain sse1, active compounds read low 0.94 | S. cerevisiae deletion strains, locus YPL240C, strain hsp82, active compounds read low 1.01 | S. cerevisiae deletion strains, locus YPL241C, strain CIN2, active compounds read low 1.01 | S. cerevisiae deletion strains, locus YPL256C, strain CLN2, active compounds read low 1.01 | S. cerevisiae deletion strains, locus YPR119W, strain clb2, active compounds read low 0.981 | S. cerevisiae deletion strains, locus YPR141C, strain kar3, active compounds read low 0.984 | S. cerevisiae deletion strains, locus YPR163C, strain tif3, active compounds read low 0.996 | S. cerevisiae deletion strains, locus YPR167C, strain met16, active compounds read low 0.99 | S. cerevisiae deletion strains, strain wtn01, active compounds read low 0.979 | S. cerevisiae strains, strain wild type, active compounds read low 1.02
